Screening data deposited in PubChem BioAssay by several laboratories.
Hits are enriched below; roughly 2.2% of the tested compounds scored in any of these assays.
APP transl inh = APP translation inhibition; 190,000 compounds, 0.82% hits; inhibition, % at 2 µM; SH-SY5Y APP 5'UTR-luciferase reporter, luminescence;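 active = inhibition above a set limit, derived from the sample mean plus 3 SD, cut at about 45% in these data; inconclusive = one replicate passes the limit while the other fails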
Ba/F3 V617F tox = lowers viability of Ba/F3 cells expressing EpoR and JAK2V617F | inhibition, % at 5.6 µM | ATP luminescence | 220,000 compounds, 1.1% hits | AID 1446;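 active = inhibition above the campaign mean plus 3 SD over all tested compounds, cut at about 24% in these data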;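 note: cytokine-independent growth of Ba/F3 cells driven by EpoR plus mutant JAK2; 0% = DMSO-treated cells and 100% = JAK inhibitor I control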
KLF5 inh = kruppel-like factor 5 inhibition; DLD-1 KLF5 promoter-luciferase reporter, luminescence; 290,000 compounds, 0.23% hits; inhibition, % at 5 µM; AID 1700;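 active = inhibition above a per-plate limit of that plate's mean compound inhibition plus 3 SD, cut at about 60% in these data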;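 note: 0% = DMSO wells and 100% = LY294002 at 200 µM; higher means less KLF5 promoter-driven luciferase light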
IEC-6 tox = counter-screen for KLF5 inhibitors: cytotoxicity in IEC-6 cells; IEC-6 cytotoxicity, luminescence viability; inhibition, % at 5 µM; 290,000 compounds, 0.78% hits; AID 1825; in the data active = inhibition above about 22%;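 note: 0% = plate median of test compound wells and 100% = cytotoxic reference compound wells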
BaF3 tox = counter-screen for JAK2V617F inhibitors: parental Ba/F3 viability inhibitors | 220,000 compounds, 1.1% hits | inhibition, % at 5.6 µM | CellTiter-Glo ATP luminescence;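 active = inhibition above a per-campaign cutoff, the mean inhibition of all tested compounds plus 3 SD, cut at about 27% in these data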;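 note: 0% = DMSO wells and 100% = JAK Inhibitor I control wells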
aSyn UTR inh = 5' untranslated region of α-synuclein, MLPCN primary screen; inhibition, % (tested at 7.5 µM); alpha-synuclein 5'UTR reporter, inhibitor activity; 300,000 compounds, 0.82% hits; in the data active = inhibition above about 60%; inconclusive = no clear call, values can overlap the other calls;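 note: H4 neuroglioblastoma cells stably carrying SNCA 5'UTR luciferase fusion; 0% = DMSO wells and 100% = positive control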
* marks the source's active call; other numbers are inactive results.

For CCCCCOc1ccc(NC2=CC(=O)CCC2)cc1 the results were KLF5 inh -15.6, IEC-6 tox 8.1 and aSyn UTR inh 21.0.
CN1/C(=C\C(=S)NC(=O)c2ccccc2Cl)C(C)(C)c2ccccc21 was read as APP transl inh -21.1, Ba/F3 V617F tox 69.7*, KLF5 inh -37.8, IEC-6 tox 7.7, BaF3 tox 62.9* and aSyn UTR inh -25.7.
Screening O=C(N/N=C(\Cc1ncc[nH]1)c1ccccc1)c1ccncc1 returned APP transl inh 43.9, Ba/F3 V617F tox 3.5, KLF5 inh -40.1, IEC-6 tox -5.8, BaF3 tox 8.7 and aSyn UTR inh 15.8.
COc1cc(NS(=O)(=O)c2ccc(NC(=S)NC(=O)CC(C)C)cc2)nc(OC)n1 was read as APP transl inh 54.5*, Ba/F3 V617F tox -1.7, KLF5 inh -17.3, IEC-6 tox -0.5, BaF3 tox -1.0 and aSyn UTR inh 6.9.
C#CC[N+](C)(C)CCCCCCCC was read as APP transl inh -15.5, Ba/F3 V617F tox 65.7*, KLF5 inh 13.8, IEC-6 tox 3.1, BaF3 tox 42.8* and aSyn UTR inh 28.3.
For COc1cc(OC)cc(C(=O)NNC(=S)NC(=O)c2cccnc2)c1 the results were KLF5 inh -7.0, IEC-6 tox 4.2 and aSyn UTR inh -30.6.
Screening O=C(Nc1nc2ccccc2s1)C1CCCO1 (stereo unspecified) returned APP transl inh -48.6, Ba/F3 V617F tox -2.0, KLF5 inh -152.4, IEC-6 tox -3.6, BaF3 tox 95.0* and aSyn UTR inh -131.7.
Screening CCCCCCCC(=O)N/N=C(\C)c1ccc(O)cc1O returned APP transl inh -0.6, Ba/F3 V617F tox -5.0, KLF5 inh -30.8, IEC-6 tox 1.7, BaF3 tox -1.1 and aSyn UTR inh 40.8.
For COc1cccc(/C=C2\NC(=O)NC2=O)c1O the results were KLF5 inh -30.9, IEC-6 tox 0.3 and aSyn UTR inh -56.0.
Screening CCN(CC)c1ccc2cc(NC(=O)CCC(=O)O)c(=O)oc2c1 returned APP transl inh 52.1*, Ba/F3 V617F tox -2.3, KLF5 inh 41.2, IEC-6 tox 2.3, BaF3 tox 0.4 and aSyn UTR inh 120.2*.
Screening Cc1ccc(NC(=O)CN2C(=O)C3C4C=CC(C4)C3C2=O)cc1S(=O)(=O)N(C)C (stereo unspecified) returned APP transl inh 54.9*, Ba/F3 V617F tox -0.7, KLF5 inh 40.2, IEC-6 tox 1.8, BaF3 tox 2.5 and aSyn UTR inh 17.7.
COc1ccc(NS(=O)(=O)c2ccc(N3CCOCC3)c(NC(=O)c3ccco3)c2)cc1 was read as APP transl inh -11.4, Ba/F3 V617F tox 35.2*, KLF5 inh -11.5, IEC-6 tox -5.1, BaF3 tox 41.6* and aSyn UTR inh -6.0.
For CCCCN(Cc1ccccc1)S(=O)(=O)c1ccc2[nH]c(=O)oc2c1 the results were APP transl inh 48.9*, Ba/F3 V617F tox 4.2, KLF5 inh -3.2, IEC-6 tox 11.9, BaF3 tox 3.7 and aSyn UTR inh 19.7.
For CN1/C(=C\C(=O)Nc2cccnc2)c2ccccc2CC1(C)C the results were APP transl inh -5.2, Ba/F3 V617F tox -2.4, KLF5 inh 11.4, IEC-6 tox -2.5, BaF3 tox 35.7* and aSyn UTR inh -4.5.
`O=C1c2cccc3cc([N+](=O)[O-])cc(c23)C(=O)N1c1ccccc1O` gave APP transl inh 11.9, Ba/F3 V617F tox 13.8, KLF5 inh -0.6, IEC-6 tox 5.1, BaF3 tox 29.4* and aSyn UTR inh -3.8.
O=C(OCC(=O)N1CCC(c2ccccc2)=N1)c1ccc([N+](=O)[O-])s1 was read as aSyn UTR inh -14.4.
For COCCNc1nc(N)c([N+](=O)[O-])c(NC2CCCCC2)n1 the results were KLF5 inh 4.1, IEC-6 tox 0.5 and aSyn UTR inh 67.7*.
For Fc1ccc(F)c(CNc2ncnc3cc(Cl)ccc23)c1 the results were KLF5 inh 4.3, IEC-6 tox 9.5 and aSyn UTR inh 24.3.
For COc1ccc(OC)c(/C=C/C(=O)OCC(=O)c2c(N)n(C)c(=O)n(C)c2=O)c1 the results were APP transl inh 4.9, Ba/F3 V617F tox 0.8, KLF5 inh -32.9, IEC-6 tox -1.3, BaF3 tox 4.4 and aSyn UTR inh 18.5.
For COc1ccc2nc(C)cc(SCC(=O)N/N=C/c3ccc(O)cc3O)c2c1 the results were APP transl inh 35.7, Ba/F3 V617F tox 6.9, KLF5 inh 22.3, IEC-6 tox 5.2, BaF3 tox 15.0 and aSyn UTR inh 79.8*.
Screening CC1(C)CC(N2CCCC2)=CC(=[N+]2CCCCCC2)C1 returned APP transl inh 2.3, Ba/F3 V617F tox 99.2*, KLF5 inh 1.2, IEC-6 tox 29.5*, BaF3 tox 71.5* and aSyn UTR inh -2.0.
For O=C(Nc1ncc(Cc2ccc(SC(F)F)cc2)s1)c1ccccc1 the results were APP transl inh 86.2*, Ba/F3 V617F tox -1.8, KLF5 inh 2.8, IEC-6 tox 0.8, BaF3 tox 3.4 and aSyn UTR inh 67.7*.
N#CCCn1cc(C(=O)Nc2ccc(C(=O)O)cc2)c(-c2cc3ccccc3o2)n1 was read as APP transl inh 5.0, Ba/F3 V617F tox 6.3, KLF5 inh -10.5, IEC-6 tox -1.0, BaF3 tox 9.6 and aSyn UTR inh 9.9.
CCOC(=O)/C(C#N)=N\Nc1cc(Cl)ccc1OC was read as Ba/F3 V617F tox 4.2, KLF5 inh 0.8, IEC-6 tox 1.4, BaF3 tox -1.2 and aSyn UTR inh 8.5.
For Cc1cc(N)n2ncc(-c3ccc(F)cc3)c2n1 the results were APP transl inh -84.1, Ba/F3 V617F tox -4.5, KLF5 inh -114.7, IEC-6 tox 9.9, BaF3 tox 0.6 and aSyn UTR inh -104.3.
`Brc1ccc(-c2c[n+]3c(n2-c2ccccc2)SCC3)cc1` gave Ba/F3 V617F tox 64.0*, KLF5 inh -19.1, IEC-6 tox 1.7, BaF3 tox 59.4* and aSyn UTR inh -22.5.
Screening Fc1cccc(/C=N/Nc2nncc3ccccc23)c1 returned KLF5 inh -36.9, IEC-6 tox 19.2 and aSyn UTR inh -12.8.
For CC1=CC(C)(C)[N+](C)(C)c2ccc(C)cc21 the results were APP transl inh 3.0, Ba/F3 V617F tox 29.4*, KLF5 inh -17.8, IEC-6 tox -0.5, BaF3 tox 42.0* and aSyn UTR inh 1.8.
`CC1CCc2nc(NC(=O)C3CC3)sc2C1` (stereo unspecified) gave APP transl inh -21.4, Ba/F3 V617F tox -3.7, KLF5 inh -63.0, IEC-6 tox 2.5, BaF3 tox 3.7 and aSyn UTR inh -137.8.
O=C(O)CC(=O)Nc1ccc(Oc2ccc(C(F)(F)F)cn2)c(Cl)c1 was read as APP transl inh 0.6, Ba/F3 V617F tox -0.1, KLF5 inh -3.7, IEC-6 tox 1.6, BaF3 tox 8.4 and aSyn UTR inh 64.6*.
Screening COc1cccc(C(=O)N2CCN(C(=O)COc3ccc4ccccc4c3)CC2)c1 returned KLF5 inh -17.8, IEC-6 tox 7.0 and aSyn UTR inh 5.0.
